From PubChem BioAssay AID2078 (The Scripps Research Institute Molecular Screening Center, 2009)
Activity calls are given as the source filed them. No rule for the calls is given here.

Assay: STAT3 blockade with qPCR and toxicity readouts – cell-based, STAT1 panel, cytotoxicity, late-stage follow-up (AID 2078)
Details: STAT3/STAT1 inhibition panel, cell reporter assay, Quantitative PCR; qPCR mRNA fold change, at 10 µM, stronger effect = lower value

c1ccc(CC2CCN(c3ncnc4sccc34)CC2)cc1
fold change: 0.68 | outcome: active; probe
